Data reported in PubChem BioAssay AID1159580 (chemical genetic matrix, 2015).
Several values for one entry are separate records, joined by “and”; a condition that tells them apart may be missing. Equal entries are not always repeated. About 2,000 (36%) of roughly 5,500 compounds were called active. Inconclusive results (about 18%) are left out. Cut-off read from the data, not from the text of the source: active = normalized growth mostly below about 0.91 (no sharp cut-off); inconclusive = no clear call, values can overlap the other calls; inactive = mostly above about 0.92. The list shows a part of the results.

Test: chemical genetic growth profiling, strain panel (AID 1159580);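 note: tested at 20 µM; growth read once vehicle control cultures reached saturation at 30 °C; 1 = growth at the plate median or of vehicle wells; lower values mean less growth of the strain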
Conditions: S. cerevisiae deletion strains, growth OD

Measured: normalized growth

COC(=O)[C@@H]1OC(=O)C2OC23[C@@]1(C)CCC1[C@]2(C)C(C[C@@H](O)[C@]13C)C(C)(C)[C@H](OC(C)=O)C[C@@H]2OC(C)=O (stereo not given in full)
inactive: locus YAL021C, strain ccr4, hits give low values 1 | locus YAL026C, strain drs2, hits give low values 1.01 | locus YAL030W, strain snc1, hits give low values 1 | locus YBL061C, strain skt5, hits give low values 1 | locus YBR009C, strain hhf1, hits give low values 1.03 | locus YBR021W, strain FUR4, hits give low values 0.993 | locus YBR023C, strain chs3, hits give low values 0.997 | locus YBR171W, strain sec66, hits give low values 0.995 | locus YBR229C, strain ROT2, hits give low values 1.01 | locus YBR231C, strain swc5, hits give low values 1.01 | locus YBR279W, strain paf1, hits give low values 1 | locus YCL011C, strain gbp2, hits give low values 1.01 | locus YCL016C, strain dcc1, hits give low values 1 | locus YCL029C, strain bik1, hits give low values 1.01 | locus YCL069W, strain vba3, hits give low values 0.996 | locus YCR088W, strain abp1, hits give low values 0.991 | locus YDL005C, strain med2, hits give low values 0.987 | locus YDL035C, strain GPR1, hits give low values 1.05 | locus YDL040C, strain nat1, hits give low values 1 | locus YDL074C, strain BRE1, hits give low values 1.06 | locus YDL101C, strain DUN1, hits give low values 1.02 | locus YDL134C, strain PPH21, hits give low values 1.02 | locus YDL185W, strain tfp1, hits give low values 1.01 | locus YDL192W, strain arf1, hits give low values 1.01 | locus YDR001C, strain nth1, hits give low values 0.997 | locus YDR069C, strain doa4, hits give low values 1.01 | locus YDR101C, strain arx1, hits give low values 1.03 | locus YDR137W, strain rgp1, hits give low values 1.03 | locus YDR150W, strain NUM1, hits give low values 1.01 | locus YDR159W, strain sac3, hits give low values 0.985 | locus YDR162C, strain NBP2, hits give low values 1.03 | locus YDR195W, strain ref2 0.988 | locus YDR297W, strain sur2, hits give low values 0.989 | locus YDR318W, strain mcm21, hits give low values 0.995 | locus YDR334W, strain swr1, hits give low values 1 | locus YDR335W, strain msn5, hits give low values 1 | locus YDR388W, hits give low values 1.01 | locus YDR392W, strain spt3, hits give low values 1.01 | locus YDR502C, strain sam2, hits give low values 1 | locus YEL003W, strain gim4, hits give low values 1 | locus YEL037C, strain rad23, hits give low values 1 | locus YEL061C, strain CIN8 (second series), hits give low values 0.986 | locus YEL061C, strain CIN8, hits give low values 1.01 | locus YER015W, strain faa2, hits give low values 0.994 | locus YER016W, strain bim1, hits give low values 1 | locus YER110C, hits give low values 0.995 | locus YER111C, strain swi4, hits give low values 1 | locus YER155C, strain BEM2 (second series), hits give low values 1.01 | locus YER155C, strain BEM2, hits give low values 0.989 | locus YER167W, strain BCK2, hits give low values 1.02 | locus YFR010W, strain ubp6, hits give low values 1.02 | locus YGL078C, strain dbp3, hits give low values 1.01 | locus YGL086W, strain mad1, hits give low values 0.996 | locus YGL167C, strain pmr1, hits give low values 1 | locus YGL173C, strain kem1, hits give low values 1 | locus YGL227W, strain vid30, hits give low values 1.01 | locus YGL240W, strain doc1, hits give low values 1 | locus YGL248W, strain PDE1, hits give low values 1.01 | locus YGL253W, strain hxk2, hits give low values 1.01 | locus YGR135W, strain pre9, hits give low values 0.971 | locus YGR252W, strain gcn5, hits give low values 0.966 | locus YHR013C, strain ard1, hits give low values 0.989 | locus YHR027C, strain rpn1, hits give low values 1 | locus YHR030C, strain SLT2, hits give low values 0.998 | locus YHR079C, strain IRE1 (second series), hits give low values 1 | locus YHR079C, strain IRE1, hits give low values 1.01 | locus YHR094C, strain hxt1, hits give low values 1.01 | locus YHR129C, strain ARP1, hits give low values 0.999 | locus YHR142W, strain chs7, hits give low values 1 | locus YHR200W, strain rpn10, hits give low values 1.01 | locus YIL066C, strain RNR3, hits give low values 1.03 | locus YIL073C, strain SPO22, hits give low values 1.03 | locus YIL125W, strain kgd1, hits give low values 0.997 | locus YIR030C, strain dcg1, hits give low values 0.992 | locus YJL092W, strain hpr5, hits give low values 0.997 | locus YJL095W, strain BCK1 (second series), hits give low values 0.989 | locus YJL095W, strain BCK1, hits give low values 1 and 0.991 | locus YJL115W, strain asf1, hits give low values 0.995 | locus YJL129C, strain trk1, hits give low values 0.995 | locus YJL134W, strain LCB3, hits give low values 1.01 | locus YJL154C, strain vps35, hits give low values 1.01 | locus YJL164C, strain tpk1, hits give low values 1.02 | locus YJL166W, strain qcr8, hits give low values 1.01 | locus YJL168C, strain set2, hits give low values 0.998 | locus YJL187C, strain SWE1 (second series), hits give low values 1 | locus YJL187C, strain SWE1, hits give low values 1.01 | locus YJR066W, strain TOR1, hits give low values 0.913 | locus YKL009W, strain mrt4, hits give low values 0.998 | locus YKL068W, hits give low values 1 | locus YKL085W, strain MDH1 (second series), hits give low values 0.999 | locus YKL085W, strain MDH1, hits give low values 0.999 | locus YKL160W, strain elf1, hits give low values 1 | locus YKL190W, strain CNB1, hits give low values 1.01 | locus YKR001C, strain vps1, hits give low values 1.01 | locus YKR026C, strain gcn3, hits give low values 0.993 | locus YKR091W, strain srl3, hits give low values 0.999 | locus YLL001W, strain dnm1, hits give low values 1.01 | locus YLL026W, hits give low values 0.998 | locus YLL041C, strain sdh2, hits give low values 0.995 | locus YLR027C, strain aat2, hits give low values 1.01 | locus YLR039C, strain RIC1, hits give low values 1.12 | locus YLR058C, strain SHM2, hits give low values 1.02 | locus YLR102C, strain apc9, hits give low values 1 | locus YLR113W, strain HOG1, hits give low values 1.08 | locus YLR221C, strain rsa3, hits give low values 0.999 | locus YLR258W, strain gsy2, hits give low values 1.01 | locus YLR262C, strain YPT6 (second series), hits give low values 0.997 | locus YLR268W, strain sec22, hits give low values 1.02 | locus YLR320W, strain mms22, hits give low values 1 | locus YLR330W, strain CHS5, hits give low values 1.01 | locus YLR342W, strain FKS1, hits give low values 1 | locus YLR357W, strain rsc2, hits give low values 0.969 | locus YLR370C, strain arc18, hits give low values 1.01 | locus YLR371W, strain rom2, hits give low values 0.988 | locus YLR384C, strain iki3, hits give low values 0.988 | locus YLR418C, strain cdc73, hits give low values 0.972 | locus YML016C, strain PPZ1, hits give low values 1.01 | locus YML032C, strain rad52, hits give low values 1.01 | locus YML120C, strain ndi1, hits give low values 0.994 | locus YML124C, strain tub3, hits give low values 0.987 | locus YMR058W, strain fet3, hits give low values 1.01 | locus YMR078C, strain ctf18, hits give low values 1 | locus YMR125W, strain sto1, hits give low values 0.987 | locus YMR129W, hits give low values 0.996 | locus YMR205C, strain PFK2, hits give low values 1.01 | locus YMR223W, strain ubp8, hits give low values 0.985 | locus YMR231W, strain pep5, hits give low values 0.994 | locus YMR307W, strain GAS1, hits give low values 0.996 | locus YNL067W, strain RPL9B, hits give low values 1.01 | locus YNL071W, strain lat1, hits give low values 0.997 | locus YNL183C, strain NPR1, hits give low values 0.95 | locus YNL209W, strain ssb2, hits give low values 1.01 | locus YNL233W, strain BNI4, hits give low values 1.01 | locus YNL248C, strain rpa49, hits give low values 0.997 | locus YNL250W, strain rad50, hits give low values 1 | locus YNL271C, strain bni1, hits give low values 1.01 | locus YNL298W, strain CLA4, hits give low values 1.01 | locus YNL307C, strain MCK1, hits give low values 1.01 | locus YNL322C, strain KRE1 (second series), hits give low values 0.998 | locus YNL322C, strain KRE1, hits give low values 1.02 | locus YNR049C, strain mso1, hits give low values 0.988 | locus YNR052C, strain pop2, hits give low values 0.996 | locus YOL012C, strain htz1 0.946 | locus YOL147C, strain pex11, hits give low values 0.998 | locus YOR001W, strain rrp6, hits give low values 1.03 | locus YOR061W, strain CKA2, hits give low values 1.02 | locus YOR069W, strain VPS5, hits give low values 1.01 | locus YOR070C, strain gyp1, hits give low values 1 | locus YOR080W, strain dia2, hits give low values 1.01 | locus YOR083W, strain WHI5, hits give low values 1 | locus YOR106W, strain vam3, hits give low values 1.02 | locus YOR136W, strain idh2, hits give low values 0.989 | locus YOR144C, strain elg1, hits give low values 1.01 | locus YOR184W, strain ser1, hits give low values 1.01 | locus YOR231W, strain MKK1, hits give low values 1.01 | locus YOR265W, strain rbl2, hits give low values 0.983 | locus YOR270C, strain vph1, hits give low values 1.02 | locus YOR290C, strain snf2, hits give low values 1 | locus YOR316C, strain cot1, hits give low values 1 | locus YPL051W, strain arl3, hits give low values 1.01 | locus YPL055C, strain LGE1, hits give low values 1.03 | locus YPL078C, strain atp4, hits give low values 1.01 | locus YPL106C, strain sse1, hits give low values 0.999 | locus YPL240C, strain hsp82, hits give low values 1 | locus YPL256C, strain CLN2, hits give low values 1.01 | locus YPR119W, strain clb2, hits give low values 1 | locus YPR141C, strain kar3, hits give low values 1 | locus YPR163C, strain tif3, hits give low values 1.01 | locus YPR167C, strain met16, hits give low values 1 | strain wtn01, hits give low values 1
